Screens: PubChem, several laboratories
PolyA inh: inhibitors of polyadenylation in S. cerevisiae | S. cerevisiae SKY197-pL101 polyadenylation reporter, beta-gal luminescence; efflux-impaired pdr1/pdr3 knockout yeast; score 100 = 6 SD above DMSO | activity score, % at 12 µM | actives 0.02% (n = 300,000);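 active = lowest replicate activity score at least 50, where 100 means six control SD above control mean; inconclusive = lowest score under 50 but half or more replicates reach 50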;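 note: yeast exposed to compound for 9 h at 30 °C; higher score means more reporter readthrough which indicates perturbed polyadenylation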
ALR H2O2 inh: inhibitors of human sulfhydryl oxidase ALR. purified ALR, DTT oxidation, H2O2 HRP-luminol luminescence. inhibition, % (concentration not given with the values). AID 485317. actives 3.8% (n = 290,000). P55789;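 active = mean replicate inhibition above about 79%, with every replicate also reaching it, limit read from the data; inconclusive = only one of the two criteria met; inactive = mean below limit and not every replicate reaching it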
CaV13 FRET inh: Primary screen for inhibitors of IQ motif and Ca2+-dependent inactivation inhibitor domain binding in CACNA1D, Förster resonance energy transfer in living cells, …. HEK cells, CFP/YFP FRET ICDI-IQ, plate reader, 10 min; percent FRET-ratio fall versus neutral wells. inhibition, % at 12.3 µM. actives 0.098% (n = 340,000). AID 743397;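 active = mean replicate inhibition of at least 30% and at least 1% of replicates passing that level; inconclusive = only one of the two criteria is met; inactive = neither criterion is met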;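 note: 0% = median of the neutral control wells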
IDE act: boosts human insulin-degrading enzyme activity in HEK cells; activation, % at 5.96 µM; actives 0.073% (n = 340,000); P14735; AID 493087; FAbeta-B cleavage, fluorescence polarization; 0% vehicle, 100% cell-free pure enzyme wells;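 active = activation above the mean of all tested compounds plus 3 SD, set per screening campaign, cut at about 17% in these data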
Target sequence (P14735 whole entry, looked up): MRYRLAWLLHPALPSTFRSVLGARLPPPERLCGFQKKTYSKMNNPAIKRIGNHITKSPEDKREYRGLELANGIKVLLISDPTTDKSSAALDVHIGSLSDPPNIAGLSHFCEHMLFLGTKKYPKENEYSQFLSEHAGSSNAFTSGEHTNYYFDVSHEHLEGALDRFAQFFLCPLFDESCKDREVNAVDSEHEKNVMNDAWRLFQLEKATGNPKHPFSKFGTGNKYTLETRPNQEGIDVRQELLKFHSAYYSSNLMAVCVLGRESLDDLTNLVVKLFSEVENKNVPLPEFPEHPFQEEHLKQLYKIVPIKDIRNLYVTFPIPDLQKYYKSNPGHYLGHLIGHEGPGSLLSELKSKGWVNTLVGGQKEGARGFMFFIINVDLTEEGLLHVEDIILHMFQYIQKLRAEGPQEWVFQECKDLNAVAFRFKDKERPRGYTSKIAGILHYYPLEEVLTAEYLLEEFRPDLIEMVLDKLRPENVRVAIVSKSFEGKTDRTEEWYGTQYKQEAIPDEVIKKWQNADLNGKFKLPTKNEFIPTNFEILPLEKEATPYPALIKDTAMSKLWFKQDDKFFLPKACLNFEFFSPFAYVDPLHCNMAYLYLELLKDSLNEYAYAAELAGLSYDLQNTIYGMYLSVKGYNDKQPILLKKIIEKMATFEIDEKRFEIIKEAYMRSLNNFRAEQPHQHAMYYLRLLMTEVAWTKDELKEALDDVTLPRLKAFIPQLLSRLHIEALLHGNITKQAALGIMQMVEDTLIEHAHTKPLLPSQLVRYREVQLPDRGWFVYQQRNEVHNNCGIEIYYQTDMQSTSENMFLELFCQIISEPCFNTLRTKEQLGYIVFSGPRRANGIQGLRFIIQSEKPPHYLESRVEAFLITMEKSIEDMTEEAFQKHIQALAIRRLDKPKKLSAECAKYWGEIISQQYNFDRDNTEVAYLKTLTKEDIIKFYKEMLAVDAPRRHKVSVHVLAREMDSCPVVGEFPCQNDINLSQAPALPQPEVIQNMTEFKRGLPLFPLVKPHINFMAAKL
M18AAP inhibitor: PfM18AAP enzyme inhibition. actives 1.2% (n = 290,000). inhibition, % at 7.35 µM. AID 1822. recombinant PfM18AAP, H-Glu-NHMec fluorogenic cleavage;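 active = inhibition above the campaign mean inhibition over all tested compounds plus 3 SD, cut at about 28% in these data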;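 note: 0% = plate median of test compound wells and 100% = 2 mM ZnCl2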
IDE inh: inhibits human insulin-degrading enzyme in HEK cells; inhibition, % at 5.59 µM; FAbetaB cleavage, fluorescence polarization; actives 0.41% (n = 320,000); P14735;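 active = percent inhibition above the average of all tested compounds plus 3 SD, set per screening campaign, cut at about 16% in these data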;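 note: IDE supplied by intact live HEK cells; FP after avidin binding of uncleaved biotin substrate so inhibition keeps polarization high; 0% = DMSO wells and 100% = 60 µM reference IDE inhibitor Ii1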
The depositor's hits bear a star; ? = inconclusive; nt = no result given. A selection: hits, their analogues and other compounds. The true share with any hit is near 4.1%.

SMILES | PolyA inh | ALR H2O2 inh | CaV13 FRET inh | IDE act | M18AAP inhibitor | IDE inh
COc1cccc(-c2nc(CS(=O)CC(=O)N3CCC4(CC3)OCCO4)c(C)o2)c1 (stereo unspecified) | 11 | nt | -6 | 2 | 1 | -1
O=c1c2ccccc2nc(/C=C/c2ccc(O)cc2)n1-c1ccccc1O | -9 | nt | -3 | -32 | 5 | 34*
CCN1C[C@]2(COC)CC[C@H](O)[C@@]34C5C[C@H]6[C@H](O)C5[C@](O)(C[C@H]6OC)[C@@H]([C@H](OC)C23)[C@@H]14 (stereo partly specified) | 2 | -44 | nt | nt | nt | 3
Cc1ccccc1N1C(=O)NC(=O)/C(=C\c2cc(Br)c(N3CCOCC3)o2)C1=O | 8 | 59 | -4 | -14 | 41* | 2
CC(C)Nc1ccc(Nc2ccccc2)cc1 | 9 | 99* | -3 | -4 | nt | 3
NC(=S)N/N=C/c1coc2ccccc2c1=O | -14 | -1 | -3 | 3 | 29* | -3
O=C1NC(c2cccnc2)Nc2sc3c(c21)CCCC3 (stereo unspecified) | 7 | nt | nt | 2 | 31* | 0
O=C(/C=C/c1ccccc1)NCCc1cnc[nH]1 | 1 | -1 | nt | 4 | 3 | 9
CC1=C2CCC3C(CCC4=CC(=O)CCC43C)C2CC1 (stereo unspecified) | nt | nt | -14 | 7 | nt | nt
Cc1ccnc(-n2c(-c3ccco3)nc3ccccc3c2=O)c1 | 1 | 0 | -5 | 3 | 1 | -1
O=C(Cc1ccc(N(CCCl)CCCl)cc1)NC(Cc1ccc(Cl)cc1)C(=O)O (stereo unspecified) | 33 | 98* | -4 | -4 | -2 | 0
Cc1oc(-c2ccc(Cl)cc2)nc1CS(=O)CC(=O)N1CCC2(CC1)OCCO2 (stereo unspecified) | -10 | 99* | -5 | 3 | 8 | 4
O=[N+]([O-])c1ccc(C(c2ccc([N+](=O)[O-])cc2)c2ccc([N+](=O)[O-])cc2)cc1 | nt | nt | -5 | 4 | nt | nt
Cn1c(O)c(C(=O)c2ccccc2Cl)c(=O)n(C)c1=O | 2 | -12 | -4 | 5 | 0 | 8
Cn1c(O)c(C(=Nc2ccccc2)SCc2ccc(Cl)cc2)c(=O)n(C)c1=O | 13 | 98* | -19 | 5 | 6 | -2
O=[N+]([O-])c1cccc2c([As](=O)(O)O)cccc12 | -4 | -6 | -17 | 1 | -3 | 8
Cn1cnc([N+](=O)[O-])c1Sc1ccc([N+](=O)[O-])cc1 | 8 | 97* | 4 | -1 | -2 | 1
Cc1oc(-c2ccccc2F)nc1CS(=O)CC(=O)N1CCC2(CC1)OCCO2 (stereo unspecified) | -4 | 99* | -6 | 1 | 0 | 5
c1ccc(CCN2CCC3CCNC3C2)cc1 (stereo unspecified) | nt | nt | -10 | nt | nt | nt
c1ccc2nc(N3CCNCC3)ccc2c1 | nt | -7 | -4 | 1 | nt | 2
O=c1c2ccccc2nc(/C=C/c2ccccc2)n1-c1ccccc1O | 9 | 0 | -4 | 4 | 10 | -3
NNC(=O)c1ccc(O)cc1 | nt | 95* | -6 | 4 | nt | 1
O=C(CSC1c2ccccc2-c2ccccc21)N/N=C/c1ccccc1O | -22 | 98* | -7 | 7 | 14 | 3
NCCc1ccc(O)cc1 | -6 | nt | -5 | 5 | 3 | 6
c1ccc(C2CC3CC4(CCCC4)N2O3)cc1 (stereo unspecified) | 7 | 3 | nt | 18* | -9 | -1
CN=C(SCc1cc2c(cc1Cl)OCO2)c1c(O)n(C)c(=O)n(C)c1=O | ? | 101* | -5 | 2 | 11 | 10
O=c1[nH]c(=O)n(C2CCCCCC2)c(O)c1C=NCc1cccnc1 | -3 | 1 | -4 | 1 | 3 | 2
COc1ccc2c(c1OC)C(=O)OC2c1c(O)n(C2CCCCC2)c(=O)[nH]c1=O (stereo unspecified) | 2 | 96* | -6 | 1 | 0 | 0
O=C1NC(=O)C(=Cc2coc3ccccc3c2=O)C(=O)N1 | -5 | 14 | -3 | -3 | 8 | -1
